Test results from PubChem BioAssay AID1117270 (Broad Institute, 2014).
Potency and affinity values are given separately.

Test: inducers of E-selectin gene expression, confirmation, orthogonal assay for E-selectin inducer project, cell-based, HUVEC, RT-qPCR, dry powder (AID 1117270)
Conditions: HUVEC SELE mRNA, 7 h; at 38 µM unless noted;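 active means compounds with a valid dose curve toward the stimulated control whose half-maximal dose is at most twice the top dose; inconclusive means curve fit judged invalid or of poor quality; inactive means the rest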

Max activity, inactive:
CCc1cccc2c1NC1(CCCC1)CC2C (centres undefined) 7.51% [at 5 µM]
COc1cc(CC2C(=O)Nc3ccccc32)cc(C)c1O (centres undefined) 8.57% [at 0.038 µM]
Cc1cc2cc(CNC(=O)Nc3cccc(Cl)c3)ccc2n1C 7.76% [at 1.2 µM]
O=C(O)C1CCN(c2nc(-c3ccccc3)c3cc(Br)ccc3n2)CC1 -4.71% [at 0.038 µM]
Cc1ccc(S(=O)(=O)NCc2ccc3c(c2)cc(C)n3C)cc1 4.64%
CCc1ccc(-n2c(=S)sc3c(=O)n(-c4ccccc4C)c(SCC(=O)O)nc32)cc1 9.28% [at 10 µM]
Cc1cc2cc(CNC(=O)Nc3ccc(Cl)c(Cl)c3)ccc2n1C -8.31%
CNc1ccccc1C(C)(C)c1cc(-c2cccc(OC)c2)no1 -5.8% [at 0.0001 µM]
Cc1cc(C)c(S(=O)(=O)NCCn2c(C)cc3ccccc32)c(C)c1 -91.1%
Cc1cc2ccccc2n1CCNC(=O)COc1ccc2ccccc2c1 9.31% [at 10 µM]
OCc1ccc(-c2nn(Cc3ccccc3)c3ccccc23)o1 6.5% [at 2.6 µM]
COc1ccc(Nc2ccccc2N)cc1 12.2%
Cc1ccc(CSc2nc3[nH]ncc3c(=O)[nH]2)cc1 8.8% [at 0.0001 µM]
O=C(c1c(F)cccc1F)N(Cc1ccccc1)Cc1ccccc1 -17.4% [at 0.16 µM]
